The target in assay [1] is T1, 3-phosphoinositide-dependent protein kinase 1 (Homo sapiens) (UniProt O15530).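 Also: values are mean inhibition of PDK1.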
T1 sequence (whole entry): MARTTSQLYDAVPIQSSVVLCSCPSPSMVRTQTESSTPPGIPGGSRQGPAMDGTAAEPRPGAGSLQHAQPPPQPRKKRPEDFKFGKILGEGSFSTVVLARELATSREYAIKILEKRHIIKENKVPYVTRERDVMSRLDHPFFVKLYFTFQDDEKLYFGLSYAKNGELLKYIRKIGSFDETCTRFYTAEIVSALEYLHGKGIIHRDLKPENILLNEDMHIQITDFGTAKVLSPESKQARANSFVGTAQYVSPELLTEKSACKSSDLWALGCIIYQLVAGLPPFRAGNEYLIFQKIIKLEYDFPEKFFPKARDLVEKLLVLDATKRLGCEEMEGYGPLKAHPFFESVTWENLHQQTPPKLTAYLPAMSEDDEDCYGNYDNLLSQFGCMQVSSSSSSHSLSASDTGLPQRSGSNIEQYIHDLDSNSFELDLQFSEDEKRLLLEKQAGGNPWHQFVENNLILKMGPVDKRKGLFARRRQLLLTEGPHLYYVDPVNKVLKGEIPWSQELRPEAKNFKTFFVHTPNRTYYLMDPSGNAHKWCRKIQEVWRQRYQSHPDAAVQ
The note with it: at 0.1 µM.

Assay [2] has as its target cAMP-dependent protein kinase catalytic subunit alpha (Homo sapiens) (UniProt P17612). The conditions noted are these: at 0.1 µM.
Assay [3] shares this target. The conditions noted are these: at 1 µM.
The target in assay [4] is Protein kinase C alpha type (Homo sapiens) (UniProt P17252). The conditions noted are these: at 0.1 µM.
Assay [5] shares this target. The conditions noted are these: at 1 µM.
Assay [6] has as its target Protein kinase C beta type (Homo sapiens) (UniProt P05771). The conditions noted are these: at 0.1 µM.
For assay [7] the target is unchanged. The conditions noted are these: at 1 µM.
The target in assay [8] is Protein kinase C eta type (Homo sapiens) (UniProt P24723). The conditions noted are these: at 0.1 µM.
Assay [9] has the same target. The note with it: at 1 µM.
Assay [10] addresses Protein kinase C gamma type (Homo sapiens) (UniProt P05129). The note with it: at 0.1 µM.

17 compounds from ChEMBL document CHEMBL1961873, “Compounds: GSK PKIS; Assays: Nanosyn kinase panel” (2012) can be followed below.

Each structure is given as a SMILES string.

Chain of Protein kinase C beta type (Homo sapiens) (P05771 2-671 limits assumed): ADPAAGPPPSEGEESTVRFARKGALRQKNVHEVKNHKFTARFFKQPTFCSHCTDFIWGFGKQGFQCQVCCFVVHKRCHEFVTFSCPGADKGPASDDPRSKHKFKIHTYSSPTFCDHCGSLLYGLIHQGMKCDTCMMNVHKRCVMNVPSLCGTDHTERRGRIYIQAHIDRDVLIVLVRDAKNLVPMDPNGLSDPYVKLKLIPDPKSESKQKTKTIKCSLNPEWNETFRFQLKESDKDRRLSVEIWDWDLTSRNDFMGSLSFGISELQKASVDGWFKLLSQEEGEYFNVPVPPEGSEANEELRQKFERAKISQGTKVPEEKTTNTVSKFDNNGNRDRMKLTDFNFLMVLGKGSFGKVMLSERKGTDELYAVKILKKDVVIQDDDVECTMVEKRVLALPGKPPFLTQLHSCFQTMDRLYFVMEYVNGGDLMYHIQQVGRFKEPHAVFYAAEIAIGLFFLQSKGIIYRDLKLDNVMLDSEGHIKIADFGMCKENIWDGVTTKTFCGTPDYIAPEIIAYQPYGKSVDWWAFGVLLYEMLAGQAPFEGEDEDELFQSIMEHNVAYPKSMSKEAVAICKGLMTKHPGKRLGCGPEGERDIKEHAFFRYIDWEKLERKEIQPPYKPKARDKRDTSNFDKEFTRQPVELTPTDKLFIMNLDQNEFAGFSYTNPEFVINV
Chain of Protein kinase C eta type (Homo sapiens) (P24723 whole entry): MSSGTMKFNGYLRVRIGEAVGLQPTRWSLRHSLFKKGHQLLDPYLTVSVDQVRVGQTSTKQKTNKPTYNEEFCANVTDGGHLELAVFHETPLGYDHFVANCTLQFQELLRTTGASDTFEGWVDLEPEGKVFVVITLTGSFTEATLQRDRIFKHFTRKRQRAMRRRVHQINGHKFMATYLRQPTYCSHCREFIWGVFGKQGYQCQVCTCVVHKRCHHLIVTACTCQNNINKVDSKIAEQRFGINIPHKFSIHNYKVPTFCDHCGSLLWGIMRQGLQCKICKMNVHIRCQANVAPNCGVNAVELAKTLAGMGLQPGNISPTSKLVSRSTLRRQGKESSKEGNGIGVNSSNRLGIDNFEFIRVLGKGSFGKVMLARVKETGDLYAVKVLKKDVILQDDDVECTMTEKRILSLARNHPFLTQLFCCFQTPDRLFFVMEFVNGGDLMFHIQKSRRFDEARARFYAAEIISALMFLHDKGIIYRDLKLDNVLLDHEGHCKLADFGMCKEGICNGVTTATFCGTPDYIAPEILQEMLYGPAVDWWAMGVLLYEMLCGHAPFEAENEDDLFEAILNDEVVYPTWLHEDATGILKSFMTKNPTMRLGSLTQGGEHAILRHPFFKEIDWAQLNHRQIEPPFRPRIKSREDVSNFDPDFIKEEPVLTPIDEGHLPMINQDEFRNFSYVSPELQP

With `CCc1ccc(Oc2nccc(-c3c(-c4ccc(F)cc4)ncn3C3CCNCC3)n2)cc1`, the inhibition (as a rule, the change of the read-out against control, counted positive when it falls) came out at 1.58% in assay [1]; 25.9% in assay [2]; 75% in assay [3]; 0.98% in assay [4]; 7.86% in assay [5]; 3.94% in assay [6]. Besides, the inhibition in assay [7] is 14.9%; in assay [8] it was 7.26%; in [9], 5.32%; in assay [10], -0.16%.

Turning to `c1ccc(-c2n[nH]cc2-c2ccnc(-c3ccc(OCCN4CCOCC4)cc3)c2)nc1`, the inhibition in assay [1] was 1.56%; in assay [2] it was 7.85%; in [3] it was 3.77%; in assay [4], 2.22%; in assay [5] it was 1.97%; in assay [6] it was 5.36%. Further, the inhibition in [7] was 3.85%; in assay [8], -2.82%; in assay [9], -2.18%; in assay [10], 3.17%.

With `CS(=O)(=O)CCNCc1ccc(-c2ccc3ncnc(Nc4ccc(OCc5ccccc5)c(Br)c4)c3c2)o1`, the inhibition in assay [1] was 2.06%; in [2] it was -1.58%; in assay [3] it was -1.94%; in assay [4], -3.83%; in assay [5] it was -2.95%; in assay [6], 0.95%. The inhibition was -0.59% in assay [7], 5.37% in [8], 5.42% in assay [9] and 0.5% in assay [10].

As for `NC(=O)c1cc(-c2ccc(F)cc2)cc(-c2ccncc2)c1N`, the inhibition was 1.54% in [1]; 1.46% in assay [2]; 3.06% in assay [3]; 0.16% in assay [4]; 1.21% in assay [5]; -1.29% in [6]. Besides, the inhibition in [7] turned out to be 3.15%; in assay [8] it was 3.71%; in assay [9] it was 8.19%; in assay [10] it was 0.15%.

`NC(=O)Cc1ccccc1Oc1nccc(-c2c(-c3ccc(F)cc3)ncn2C2CCNCC2)n1`: the inhibition in assay [1] is 1.03%; in assay [2] it was 1.37%; in assay [3] it was 0.93%; in [4], 0.35%; in assay [5], 1.51%; in [6], -0.44%. Besides, the inhibition in assay [7] amounted to 3.18%; in [8], 3.28%; in [9] it was 0.22%; in [10], 4.12%.

As to `Clc1ccc(CNc2nccc(-c3cnn4ncccc34)n2)cc1`, the inhibition in assay [1] was 2.08%; in [2], 0.38%; in assay [3] it was 1.31%; in assay [4], 0.92%; in assay [5], 4.19%; in assay [6] it was 0.26%. Further, the inhibition was 1.03% in assay [7], 2.3% in assay [8], 7.54% in assay [9] and 0.4% in assay [10].

Take `COc1cc(Nc2ncc3c(C)nc(-c4cccc(C(F)(F)F)c4)n3n2)cc(OC)c1OC`: the inhibition in assay [1] is 3.64%; in assay [2], 2.66%; in assay [3], 2.72%; in assay [4], -0.1%; in [5] it was 1.99%; in assay [6] it was 0.93%. The inhibition in [7] came out at 5.54%; in assay [8] it was 6.38%; in assay [9], 3.64%; in assay [10], 2.47%.

Take `C[C@@H](Oc1cc(-n2cnc3ccc(OC4CCN(C)CC4)cc32)sc1C(N)=O)c1ccccc1Cl`: the inhibition in [1] is 0.63%; in assay [2] it was -1.89%; in assay [3], -4.19%; in assay [4], -3.4%; in assay [5] it was 0.64%; in assay [6] it was 0.95%. In addition, the inhibition stood at 3.55% in assay [7], 2.46% in [8], 4.62% in [9] and 0.71% in assay [10].

Regarding `COc1cc(Nc2ncc3c(C)nc(-c4cccc(Oc5ccccc5)c4)n3n2)cc(OC)c1OC`, the inhibition in assay [1] was 3.74%; in [2], 0.88%; in [3] it was -0.04%; in assay [4] it was 0.01%; in assay [5], 0.77%; in assay [6], -0.46%. The inhibition is -0.16% in assay [7], 4.9% in assay [8], -1.37% in [9] and 0.97% in assay [10].

For `NC(=O)c1cc(-c2ccncc2)cc(-c2ccccc2)c1N`, the inhibition in assay [1] is 2.16%; in assay [2], 2.43%; in assay [3] it was 6.13%; in assay [4] it was 1.21%; in [5] it was 4.38%; in assay [6] it was 1.43%. Besides, the inhibition is 1.87% in [7], 5.05% in [8], 7.89% in assay [9] and -0.73% in assay [10].

For `CNC(=O)c1cncc(/C=C/c2c(C)cccc2C)c1`, the inhibition in [1] was 2.19%; in assay [2], -2.91%; in assay [3], -3.45%; in assay [4], -2.57%; in assay [5], -1.89%; in assay [6], 1.56%. Also, the inhibition in [7] is -0.29%; in [8], 3.75%; in [9] it was 1.62%; in assay [10], -0.51%.

As to `COc1cc(C)c(N(C)C(=O)CN(C)C)cc1Nc1nc(Nc2cccc(F)c2C(N)=O)c2cc[nH]c2n1`, the inhibition is 3.26% in assay [1]; -0.93% in assay [2]; -3.21% in [3]; -3% in assay [4]; -2.59% in assay [5]; 1.6% in assay [6]. The inhibition in [7] was -0.89%; in [8], 4.46%; in assay [9] it was 1.91%; in assay [10], 2.63%.

With `C#Cc1cccc(Nc2ncnc3ccc(OCCCCNCCS(C)(=O)=O)cc23)c1`, the inhibition was 1.83% in assay [1]; -0.23% in assay [2]; -0.04% in assay [3]; -2.51% in [4]; 0.29% in assay [5]; 1.6% in assay [6]. The inhibition in [7] came to 4.77%; in [8], 0.97%; in assay [9], 4.94%; in assay [10] it was 3.27%.

Take `c1ccc(Oc2ccc(Nc3ncc(-c4ccccc4)o3)cc2)cc1`: the inhibition in assay [1] was determined as 3.8%; in [2], 1.26%; in [3] it was 5.43%; in assay [4] it was 1.03%; in assay [5], 1.47%; in [6], 1.14%. Further, the inhibition was 0.76% in [7], -1.38% in assay [8], -0.47% in assay [9] and 1.13% in [10].

`O=C(NCC1CC1)c1ccc(-c2cccc(C(=O)NC3CC3)c2)cc1`: the inhibition in assay [1] was 0.6%; in assay [2], 0.93%; in assay [3], 0.36%; in assay [4], 1.02%; in [5] it was 0.96%; in [6], -0.06%. In addition, the inhibition is -2% in [7], 3.93% in assay [8], -1.4% in assay [9] and 4.6% in [10].

As to `CN(C)c1ccc2c(c1)/C(=C/Nc1ccc(S(N)(=O)=O)cc1)C(=O)N2`, the inhibition in [1] was 11.6%; in [2], 1.77%; in [3] it was 1.6%; in assay [4], 0.48%; in [5], 1.56%; in [6], 0.94%. Further, the inhibition in [7] was 0.89%; in [8], 2.02%; in assay [9], 2.17%; in [10], 0.64%.

Turning to `Fc1ccc(-c2c(-c3ccncc3)nc3n2CCS3)cc1`, the inhibition in assay [1] was 2.05%; in assay [2], -0.65%; in assay [3], 13.2%; in assay [4], -2.65%; in assay [5], -2.48%; in assay [6], 2.56%. Also, the inhibition in assay [7] was 15.9%; in [8] it was -2.42%; in assay [9], 7.59%; in [10] it was 1%.
